# Read-outs that look alike come from different tables or passages of the source.
# Columns and labels:
# FYN = settings: concentration: 1 μM,replicates: in singlicate; n = 1
# GAK = settings: concentration: 1 μM,replicates: in singlicate; n = 1
# GCN2(Kin.Dom.2,S808G) = test system: T1, GCN2(Kin.Dom.2,S808G); settings: concentration: 1 μM,replicates: in singlicate; n = 1
# T1 construct: gene EIF2AK4
# GRK1 = settings: concentration: 1 μM,replicates: in singlicate; n = 1
# GRK2 = test system: T2, GRK2; settings: concentration: 1 μM,replicates: in singlicate; n = 1
# T2 construct: gene ADRBK1
# GRK3 = test system: T3, GRK3; settings: concentration: 1 μM,replicates: in singlicate; n = 1
# T3 construct: gene ADRBK2
# GRK4 = settings: concentration: 1 μM,replicates: in singlicate; n = 1
# GRK7 = settings: concentration: 1 μM,replicates: in singlicate; n = 1
# GSK3A = settings: concentration: 1 μM,replicates: in singlicate; n = 1
# GSK3B = settings: n = 1
# HASPIN = test system: T4, HASPIN; settings: concentration: 1 μM,replicates: in singlicate; n = 1
# T4 construct: gene GSG2
# HCK = settings: concentration: 1 μM,replicates: in singlicate; n = 1
# HIPK1 = settings: concentration: 1 μM,replicates: in singlicate; n = 1
# HIPK2 = settings: concentration: 1 μM,replicates: in singlicate; n = 1
# HIPK3 = settings: concentration: 1 μM,replicates: in singlicate; n = 1
# HIPK4 = settings: concentration: 1 μM,replicates: in singlicate; n = 1
# HPK1 = settings: concentration: 1 μM,replicates: in singlicate; n = 1
# HUNK = settings: concentration: 1 μM,replicates: in singlicate; n = 1
# ICK = settings: concentration: 1 μM,replicates: in singlicate; n = 1
# IGF1R = settings: concentration: 1 μM,replicates: in singlicate; n = 1
# [1] = concentration: 1 μM,replicates: in singlicate
# 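Note: KINOMEscan kinase panel screen.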
structure (smiles),measurement,setting,value
CS(=O)(=O)Nc1ccc(-c2ccnc3[nH]ccc23)cc1 [GSK993273],%Inh,FYN,0%
same,%Inh,GAK,26%
same,%Inh,"GCN2(Kin.Dom.2,S808G)",0%
same,%Inh,GRK1,18%
same,%Inh,GRK2,0%
same,%Inh,GRK3,22%
same,%Inh,GRK4,71%
same,%Inh,GRK7,76%
same,%Inh,GSK3A,0%
same,%Inh,GSK3B; [1],17%
same,%Inh,HASPIN,78%
same,%Inh,HCK,0%
same,%Inh,HIPK1,56%
same,%Inh,HIPK2,8%
same,%Inh,HIPK3,73%
same,%Inh,HIPK4,34%
same,%Inh,HPK1,38%
same,%Inh,HUNK,0%
same,%Inh,ICK,6%
same,%Inh,IGF1R,2%
CN(c1ccccc1CNc1nc(Nc2ccc3c(c2)CC(=O)N3)ncc1C(F)(F)F)S(C)(=O)=O,%Inh,FYN,0%
same,%Inh,GAK,45%
same,%Inh,"GCN2(Kin.Dom.2,S808G)",0%
same,%Inh,GRK1,12%
same,%Inh,GRK2,0%
same,%Inh,GRK3,0%
same,%Inh,GRK4,7%
same,%Inh,GRK7,47%
same,%Inh,GSK3A,64%
same,%Inh,GSK3B; [1],0%
same,%Inh,HASPIN,0%
same,%Inh,HCK,3%
same,%Inh,HIPK1,83%
same,%Inh,HIPK2,80%
same,%Inh,HIPK3,64%
same,%Inh,HIPK4,89%
same,%Inh,HPK1,76%
same,%Inh,HUNK,0%
same,%Inh,ICK,0%
same,%Inh,IGF1R,88%
COC(=O)Nc1nc2cc(Oc3ccc(NC(=O)Nc4cc(C(F)(F)F)ccc4Cl)cc3)ccc2[nH]1.Cl [GW697465],%Inh,FYN,9%
same,%Inh,GAK,0%
same,%Inh,"GCN2(Kin.Dom.2,S808G)",8%
same,%Inh,GRK1,0%
same,%Inh,GRK2,0%
same,%Inh,GRK3,65%
same,%Inh,GRK4,0%
same,%Inh,GRK7,0%
same,%Inh,GSK3A,12%
same,%Inh,GSK3B; [1],0%
same,%Inh,HASPIN,13%
same,%Inh,HCK,0%
same,%Inh,HIPK1,0%
same,%Inh,HIPK2,0%
same,%Inh,HIPK3,3%
same,%Inh,HIPK4,86%
same,%Inh,HPK1,63%
same,%Inh,HUNK,17%
same,%Inh,ICK,0%
same,%Inh,IGF1R,0%
Cl.Cl.NC[C@H](CC1CCCCC1)NC(=O)c1ccc(-c2ccnc3[nH]ccc23)s1 [GSK1581428],%Inh,FYN,17%
same,%Inh,GAK,87%
same,%Inh,"GCN2(Kin.Dom.2,S808G)",0%
same,%Inh,GRK1,93.6%
same,%Inh,GRK2,55%
same,%Inh,GRK3,77%
same,%Inh,GRK4,91.9%
same,%Inh,GRK7,96.2%
same,%Inh,GSK3A,0%
same,%Inh,GSK3B; [1],9%
same,%Inh,HASPIN,88%
same,%Inh,HCK,0%
same,%Inh,HIPK1,98.7%
same,%Inh,HIPK2,96.1%
same,%Inh,HIPK3,98.9%
same,%Inh,HIPK4,94.2%
same,%Inh,HPK1,78%
same,%Inh,HUNK,0%
same,%Inh,ICK,11%
same,%Inh,IGF1R,0%
COc1cc2c(Nc3ccc(NC(=O)c4ccccc4)cc3)ncnc2cc1OCCCN1CCOCC1 [GSK301329],%Inh,FYN,49%
same,%Inh,GAK,0%
same,%Inh,"GCN2(Kin.Dom.2,S808G)",4%
same,%Inh,GRK1,10%
same,%Inh,GRK2,0%
same,%Inh,GRK3,0%
same,%Inh,GRK4,12%
same,%Inh,GRK7,0%
same,%Inh,GSK3A,0%
same,%Inh,GSK3B; [1],11%
same,%Inh,HASPIN,0%
same,%Inh,HCK,0%
same,%Inh,HIPK1,15%
same,%Inh,HIPK2,0%
same,%Inh,HIPK3,3%
same,%Inh,HIPK4,79%
same,%Inh,HPK1,15%
same,%Inh,HUNK,0%
same,%Inh,ICK,2%
same,%Inh,IGF1R,15%
CN1CCN(CCNc2nc3cc(Oc4ccc(NC(=O)Nc5cc(C(F)(F)F)ccc5F)cc4)ccc3[nH]2)CC1.Cl.Cl [GW768504],%Inh,FYN,0%
same,%Inh,GAK,0%
same,%Inh,"GCN2(Kin.Dom.2,S808G)",24%
same,%Inh,GRK1,0%
same,%Inh,GRK2,0%
same,%Inh,GRK3,0%
same,%Inh,GRK4,17%
same,%Inh,GRK7,0%
same,%Inh,GSK3A,20%
same,%Inh,GSK3B; [1],0%
same,%Inh,HASPIN,0%
same,%Inh,HCK,11%
same,%Inh,HIPK1,19%
same,%Inh,HIPK2,0%
same,%Inh,HIPK3,0%
same,%Inh,HIPK4,66%
same,%Inh,HPK1,3%
same,%Inh,HUNK,41%
same,%Inh,ICK,0%
same,%Inh,IGF1R,0%
C[C@@H](Oc1cc(-n2cnc3cc(-c4ccncc4)ccc32)sc1C(N)=O)c1ccccc1Cl [GSK479719],%Inh,FYN,29%
same,%Inh,GAK,59%
same,%Inh,"GCN2(Kin.Dom.2,S808G)",69%
same,%Inh,GRK1,100%
same,%Inh,GRK2,0%
same,%Inh,GRK3,62%
same,%Inh,GRK4,62%
same,%Inh,GRK7,0%
same,%Inh,GSK3A,13%
same,%Inh,GSK3B; [1],24%
same,%Inh,HASPIN,75%
same,%Inh,HCK,9%
same,%Inh,HIPK1,0%
same,%Inh,HIPK2,0%
same,%Inh,HIPK3,15%
same,%Inh,HIPK4,24%
same,%Inh,HPK1,72%
same,%Inh,HUNK,0%
same,%Inh,ICK,4%
same,%Inh,IGF1R,14%
COc1cccc(C2=C(Nc3cccc(Cl)c3)C(=O)NC2=O)c1 [SB-341556],%Inh,FYN,25%
same,%Inh,GAK,12%
same,%Inh,"GCN2(Kin.Dom.2,S808G)",0%
same,%Inh,GRK1,27%
same,%Inh,GRK2,0%
same,%Inh,GRK3,22%
same,%Inh,GRK4,27%
same,%Inh,GRK7,0%
same,%Inh,GSK3A,70%
same,%Inh,GSK3B; 1 µM,35%
same,%Inh,HASPIN,0%
same,%Inh,HCK,0%
same,%Inh,HIPK1,19%
same,%Inh,HIPK2,0%
same,%Inh,HIPK3,33%
same,%Inh,HIPK4,0%
same,%Inh,HPK1,47%
same,%Inh,HUNK,0%
same,%Inh,ICK,33%
same,%Inh,IGF1R,7%
C[C@@H](Oc1cc(-n2cnc3cc(-c4cnn(C)c4)ccc32)sc1C(N)=O)c1ccccc1Cl [GSK580432],%Inh,FYN,47%
same,%Inh,GAK,95.3%
same,%Inh,"GCN2(Kin.Dom.2,S808G)",99.2%
same,%Inh,GRK1,4%
same,%Inh,GRK2,38%
same,%Inh,GRK3,0%
same,%Inh,GRK4,85%
same,%Inh,GRK7,0%
same,%Inh,GSK3A,0%
same,%Inh,GSK3B; [1],0%
same,%Inh,HASPIN,0%
same,%Inh,HCK,64%
same,%Inh,HIPK1,20%
same,%Inh,HIPK2,0%
same,%Inh,HIPK3,4%
same,%Inh,HIPK4,1%
same,%Inh,HPK1,91.3%
same,%Inh,HUNK,0%
same,%Inh,ICK,0%
same,%Inh,IGF1R,0%
CS(=O)(=O)c1cccc(CNc2nc(Nc3ccc4c(c3)[C@@H]3C[C@@H]4CNC3=O)ncc2C(F)(F)F)c1,%Inh,FYN,0%
same,%Inh,GAK,26%
same,%Inh,"GCN2(Kin.Dom.2,S808G)",57%
same,%Inh,GRK1,28%
same,%Inh,GRK2,0%
same,%Inh,GRK3,0%
same,%Inh,GRK4,27%
same,%Inh,GRK7,0%
same,%Inh,GSK3A,74%
same,%Inh,GSK3B; [1],0%
same,%Inh,HASPIN,0%
same,%Inh,HCK,0%
same,%Inh,HIPK1,60%
same,%Inh,HIPK2,34%
same,%Inh,HIPK3,7%
same,%Inh,HIPK4,33%
same,%Inh,HPK1,86%
same,%Inh,HUNK,0%
same,%Inh,ICK,0%
same,%Inh,IGF1R,89%

# — publication PMC5540273 (PLoS ONE, 2017)
